This is a sample that favours compounds with a hit; in the whole collection about 19% have one here.
HT1080 IDH1KD tx: qHTS for induction of synthetic lethality in tumor cells producing 2HG: qHTS for the HT-1080-IDH1KD cell line | HT-1080 IDH1 knockdown viability, ATP luminescence, 48 h | Potency, µM (doses to about 46.1 µM), for the others: top-dose activity, negative = toxicity, usual class: cytotoxic | 360,000 tested, 2% active | AID 686971, 2013;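 note: potency is the fitted concentration of half-maximal effect; 0% = DMSO wells and -100% = cell-free medium wells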
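Luminescent ATP read-out (CellTiter-Glo, 10 min at room temperature) after 48 h compound exposure at 37 °C gave viability of IDH1-knockdown HT-1080 cells. Activity was normalised to DMSO and cell-free wells, then fitted as concentration-response curves.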
IL-1B inflam inh: qHTS for Inhibitors of Inflammasome Signaling: IL-1-beta AlphaLISA Primary Screen; activity change, % at 57.5 µM; THP-1 LPS/ATP IL-1B secretion, AlphaLISA, 16 h; active compounds read low; 360,000 tested, 4.7% active; in the data active = activity change below about -50%; inconclusive = mostly about -30% to -49%
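Secreted IL-1B measured by AlphaLISA bead assay after 16 h compound exposure of THP-1 cells; compounds (final up to 57.5 uM) added 1 h before LPS (250 ng/mL) and ATP (1.25 mM) stimulation; lower signal means less secretion.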
TDP1 cell CPT: qHTS for Inhibitors of human tyrosyl-DNA phosphodiesterase 1 (TDP1): qHTS in cells in presence of CPT. chicken DT40 Tdp1-/-;hTDP1 cells + 20 nM CPT, ATP luminescence, 48 h. Potency, µM (doses to about 46.2 µM), inactives show at the top dose activity change, negative = growth inhibition, actives largely listed as inhibitors. 420,000 tested, 12% active. AID 686979, 2013; note: potency is the fitted concentration of half-maximal effect; nearly all actives have a fitted effect of over 55% in size
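Chicken DT40 Tdp1-/- cells complemented with human TDP1, 400 cells/well, exposed to compounds plus 20 nM camptothecin for at least 48 h at 37 C; viability read as ATP content by CellTiter-Glo luminescence.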
TDP1 cell noCPT: qHTS for Inhibitors of human tyrosyl-DNA phosphodiesterase 1 (TDP1): qHTS in cells in absence of CPT; Potency, µM (highest dose often 46.2 µM), for the others: at the highest dose activity change, negative = growth inhibition, usual class: inhibitors; 420,000 tested, 15% active; DT40 Tdp1-/- hTDP1 cells, no CPT, ATP luminescence, 48 h; note: potency is the fitted concentration of half-maximal effect; nearly all actives have a fitted effect of over 55% in size
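Seeded 400 DT40-hTDP1 cells/well (vehicle DMSO, no 20 nM CPT); pinned compounds; ≥48 hr at 37 °C; CellTiter-Glo luminescence as viability measure.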
HT1080NT lethal: qHTS for induction of synthetic lethality in tumor cells producing 2HG: qHTS for the HT-1080-NT fibrosarcoma cell line. HT-1080-NT fibrosarcoma viability, CellTiter-Glo ATP luminescence, 48 h. Potency, µM (top dose mostly 46.1 µM), for inactives: top-dose activity, negative = less viability, actives largely listed as cytotoxic. 360,000 tested, 1.6% active;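 note: NT is the 2HG producing partner of a matched IDH1 knockdown line; potency is the fitted concentration of half-maximal effect; 0% = DMSO-treated cells and -100% = media-only wells without cells; nearly all actives have a fitted effect of over 55% in size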
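Read-out is CellTiter-Glo luminescence after 10 minutes at room temperature, following 48 hours' compound treatment of HT-1080-NT cells (750 cells/well, RPMI, 5% FBS, 37 degrees C).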
Starred values were filed as active, the others as inactive; ? = inconclusive; / = no result shown; [ ] = another dose, or the depositor's remark. Unless noted, calls come from the whole dose curve; as a rule, active = well fitted curve in the direction sought with a large enough effect; inconclusive = small, poorly fitted or top-dose-only effect, or another doubt; inactive = no such curve, though single readings can be large; an effect the other way counts as inactive or inconclusive. Unless noted, % is set by controls: 0 for no effect and ±100 for the full control effect.

SMILES	HT1080 IDH1KD tx	IL-1B inflam inh	TDP1 cell CPT	TDP1 cell noCPT	HT1080NT lethal
O=C(CSc1nnc(CCc2ccccc2)n1-c1ccc(Cl)cc1)c1ccccc1	3%	-64*	?	23µM*	4%
O=c1oc(-c2ccccc2)nc2c1C1(CCCCC1)Cc1ccccc1-2	-4%	-5	-3%	-13%	-7%
COc1cccc(-c2cc3nc(-c4ccccc4)cc(N4CCC5(CC4)OCCO5)n3n2)c1	5%[9.24 µM]	?	?	21µM*	?
COc1ccc(CNC(=O)c2ccc(Cn3nc(C)c([N+](=O)[O-])c3C)o2)cc1	-15%	-23	?	23µM*	0%
CC(C)=CCc1c2c(c3occ(-c4ccc(O)c(O)c4)c(=O)c3c1O)C=CC(C)(C)O2	?	-62*	1.3µM*	1.5µM*	?
CC(C(=O)NC(=O)NC1CCCCC1)N1CCN(C(c2ccccc2)c2ccccc2)CC1 (stereo unspecified)	6%	3	23µM*	15µM*	-1%
O=S(=O)(c1ccc(Cl)s1)N1CCN(Cc2ccccc2)CC1	8%	20	?	16µM*	9%
Cc1onc(-c2c(F)cccc2Cl)c1C(=O)O/N=C(\N)c1ccc([N+](=O)[O-])o1	12µM*	/	-13%	-23%	-18%
O=C(C[C@H]1CC[C@@H]2[C@H](COC[C@@H](O)CN2Cc2ccc(Cl)cc2)O1)NCCc1ccccc1	-1%	-11	-28%	?	-2%
CCCOC(=O)c1c(NC(=O)C2c3ccccc3Oc3ccccc32)sc2c1CCC(C)C2 (stereo unspecified)	/	/	-10%	-11%	/
COc1ccc(NC(=O)Nc2nnc(Cc3ccc(F)cc3)s2)cc1	?	-14	-21%	26µM*	-42%
Cc1ccc2nc(SCC(=O)Nc3cc(C(F)(F)F)ccc3N3CCOCC3)[nH]c2c1	1µM*	29	0.82µM*	0.82µM*	?
CN1CCC(N(C)C(=O)c2ccc(Cl)c(S(=O)(=O)N3CCCCC3)c2)CC1	2%	42	-27%	2%	0%
O=C(Nc1ccncc1)c1ccc(C(=O)Nc2ccncc2)cc1	3%	9	-28%	-28%	10%
Cc1nnn(C23C[C@@H]4C[C@@H](CC(C(=O)N5CCN(c6ccccc6)CC5)(C4)C2)C3)n1	19%	-6	18µM*	13µM*	3%
CCOC(=O)c1[nH]c2c(c1Cc1ccccc1OC)C(=O)CC(c1ccc(OC)cc1)C2 (stereo unspecified)	/	/	?	23µM*	/
CCOc1cc2[nH]c(=S)n(Cc3ccc(C(=O)O)cc3)c(=O)c2cc1OCC	11%	35	10%	-3%	6%
Cc1ccc(CNC(=O)c2ccc(Cl)cc2[N+](=O)[O-])cc1	3%	-2	-11%	-2%	11%
CC(C)(C)S(=O)(=O)/C(C#N)=N/Nc1ccc(Cl)cc1	?	-20	?	15µM*	?
Cc1ccc(/C=C(\NC(=O)c2ccc(C)cc2)c2nc(=S)[nH][nH]2)cc1	-15%	-11	15µM*	?	-11%
CC(=O)Nc1ccc(NC(=O)c2cc(-c3cc(F)ccc3OCC3CCCO3)n[nH]2)cc1 (stereo unspecified)	?	-19	?	?	9%
CCOc1ccc(NC(=O)CN2C(=O)NC(C)(c3ccc4c(c3)OCCCO4)C2=O)cc1OCC (stereo unspecified)	8%	1	-5%	-15%	7%
O=C(O)C1=C[C@H](c2coc3ccccc3c2=O)C[C@H](OCc2ccc(CO)cc2)O1	16%	14	-2%	2%	0%
CC1=NN(c2ccccc2)C(=O)/C1=C\C=C1/N(C)c2ccccc2C1(C)C	2%	-86*	?	?	0%
O=C(CCC1CCN(Cc2nccs2)CC1)Nc1ccccc1	1%	-2	1%	?	0%
SMILES	HT1080 IDH1KD tx	IL-1B inflam inh	TDP1 cell CPT	TDP1 cell noCPT	HT1080NT lethal
Nc1c(N=Nc2ccc([N+](=O)[O-])cc2)c(S(=O)(=O)O)cc2cc(S(=O)(=O)O)c(/C=C/c3ccccc3)c(O)c12	/	/	10µM*	14µM*	/
C=CCn1c(SCC#N)nc2sc(CC)cc2c1=O	-18%	-29	?	-28%	-3%
CC(C)(C)NC(=O)COc1ccc(S(=O)(=O)N2CCCC2)cc1	-5%	-13	-6%	1%	-5%
CC(O)CC(=O)NOCc1ccccc1 (stereo unspecified)	6%	25	2%	5%	8%
CCOC(=O)c1cnc2oc3ccccc3n2c1=O	0%	27	0%	4%	2%
CC(C)N(Cc1ccccc1)C(=O)CN1C(=O)CSc2ccc(S(=O)(=O)N3CCCC3)cc21	/	/	12µM*	-82%	/
CCN(CC)c1ccc(NC(=O)c2sc3nc4c(cc3c2N)CN(C)CC4)cc1	/	/	?	16µM*	/
Cc1cccc(-c2noc(-c3ccc(N4CCCC4)c([N+](=O)[O-])c3)n2)c1	/	/	-21%	?	/
CN(c1ccccc1)S(=O)(=O)c1ccc(Cl)c(C(=O)Nc2nn[nH]n2)c1	8%	12	4%	2%	-12%
COc1ccc(Nc2nc(Nc3ccc(OC)cc3OC)nc(N3CCOCC3)n2)c(OC)c1	/	/	15µM*	13µM*	/
CCn1ccc(=N)cc1	7%	12	-18%	4%	7%
CCOc1cc(/C=C2\SC(=N)N(c3nccs3)C2=O)ccc1OCCN1CCOCC1	?	-19	16µM*	21µM*	-27%
COCCCN1C(=O)N(c2ccc(F)cc2)C(=O)C1CC(=O)Nc1ccccc1 (stereo unspecified)	0%	3	-20%	-18%	20%
CCOc1ccc(-n2c(SCC(=O)NCC3CCCO3)nc3c([nH]c4ccccc43)c2=O)cc1 (stereo unspecified)	/	/	-17%	-13%	/
Cc1ccc(OCCCNC2CCCC2)cc1	-9%	-11	-16%	-21%	-13%

From PubChem
